Experimental data from PubChem BioAssay AID651994 (Sanford-Burnham Center for Chemical Genomics, 2013).
In all, about 2,500 compounds went through this assay and about 790 (32%) were called active. Only a sample is shown. Values without a mark were called inactive.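 Rule for the calls: active = mean cytotoxicity at 5 µM above about 25% (limit read from the data); inactive = the rest.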

Assay: cytotoxicity in Sufu-KO-LIGHT cells, confirmation, cytotoxicity control for Gli-SUFU antagonist project, cell-based, ATP luminescence, single concentration (AID 651994);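 note: cells exposed to compound overnight for roughly 16 to 18 hours; plate controls were DMSO wells with cells for no effect and medium without cells for full effect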
Conditions: at 5 µM, stronger effect = higher value

Row | SMILES | cytotoxicity
1 | CC1(C)Cc2ccccc2/C(=C/C(=O)c2ccccc2)N1 | 4.12%
2 | Cc1cc(C(=O)CSc2nc(N)cc(=O)[nH]2)c(C)n1-c1cccc(F)c1 | 34.2% (active)
3 | COc1ccc(C(=O)NCc2nnc(SCCOc3ccccc3)n2C)cc1 | 10.2%
4 | CCCCC(=O)NC(c1ccc(OC)c(OC)c1)c1ccc2cccnc2c1O (centres undefined) | 19.2%
5 | CN(C)C(CNC(=O)Cc1ccc([N+](=O)[O-])cc1)c1ccccc1 (centres undefined) | 15.4%
6 | CCC(Cc1ccccc1)NC(=O)C1CCCCC1 (centres undefined) | 9.02%
7 | Cc1ccc(C)c(S(=O)(=O)N2CCN(c3ncnc4sccc34)CC2)c1 | 69.2% (active)
8 | O=C(Cn1cc(C(=O)C2CC2)c2ccccc21)Nc1ccccc1Cl | 16.3%
9 | c1c2c(cc3sc(N4CCCCC4)nc13)OCCO2 | 51.8% (active)
10 | CC(C)(CNC(=O)c1ccc(Cl)c(S(=O)(=O)N2CCc3ccccc3C2)c1)N1CCOCC1 | 17.5%
11 | CC[n+]1c(C)n(-c2ccccc2)c2ccc(NC(C)=O)cc21 | 29% (active)
12 | O=C(CN1CCN(S(=O)(=O)c2cc(Cl)ccc2Cl)CC1)c1ccc(O)c(O)c1 | 14.6%
13 | COc1ccccc1CCNC(=O)C(=O)NCCC1CCCCN1S(=O)(=O)c1cccs1 (centres undefined) | 20.7%
14 | COc1cccc2cc(C(N)=O)/c(=N\NC(=O)c3ccccc3)oc12 | 19.1%
15 | O=C(Nc1cccc(S(=O)(=O)Nc2ccc(Cl)cc2)c1)c1ccc2c(c1)OCCO2 | 28.9% (active)
16 | O=C1/C(=C/c2ccc(F)cc2)SC(=S)N1NS(=O)(=O)c1ccccc1 | 16.4%
17 | Cc1ccc(S(=O)(=O)N(Cc2cc3ccccc3[nH]c2=O)CC2CCCO2)cc1 (centres undefined) | 5.2%
18 | COc1ccccc1/C=C/CN1CCC(CO)(Cc2ccccc2)CC1 | -4.47%
19 | c1ccc(-n2nnnc2N2CCOCC2)cc1 | 10.1%
20 | CCCOc1ccc(Cc2c(Cl)nc(SC)nc2NC)cc1 | 31.8% (active)
21 | Cc1ccc(C(=O)C[n+]2cc(-c3ccccc3)n3c2CCCCC3)cc1 | 38.4% (active)
22 | COc1ccc(NS(=O)(=O)c2ccc(N3CCN(CCO)CC3)c([N+](=O)[O-])c2)cc1 | 16.4%
23 | CC(=O)Nc1cccc(OCC(=O)/C=C2\N(C)c3ccccc3C2(C)C)c1 | 23.9%
24 | COc1ccc(Cc2nnc(N/N=C/c3ccccc3O)[nH]c2=O)cc1OC | 43.8% (active)
